Records with an inconclusive call do not appear. Activity calls are given as the source filed them. Rule for the calls: active = hit-call score of the fitted dose curve at least 0.9, where 1 is the maximum; inconclusive = response in the unintended direction; inactive = score below 0.9.
target: Cellular tumor antigen p53 (Homo sapiens) (UniProt P04637); experiment: TOX21_p53_BLA_p3_ratio: Tox21 HCT-116 p53 Agonism Beta-lactamase Assay, Ratio, Phase 3 (AID 2283596)
Method in brief: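 Cells were seeded at 4000/well, rested 5 h at 37C, then dosed with DMSO compound solutions (217-fold dilution) for 16 h. CCF4-AM substrate was loaded for 2 h at room temperature, and the 460/530 nm emission ratio was fitted for gain of signal versus DMSO.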

Cellular tumor antigen p53 (Homo sapiens), sequence (P04637 whole entry, looked up): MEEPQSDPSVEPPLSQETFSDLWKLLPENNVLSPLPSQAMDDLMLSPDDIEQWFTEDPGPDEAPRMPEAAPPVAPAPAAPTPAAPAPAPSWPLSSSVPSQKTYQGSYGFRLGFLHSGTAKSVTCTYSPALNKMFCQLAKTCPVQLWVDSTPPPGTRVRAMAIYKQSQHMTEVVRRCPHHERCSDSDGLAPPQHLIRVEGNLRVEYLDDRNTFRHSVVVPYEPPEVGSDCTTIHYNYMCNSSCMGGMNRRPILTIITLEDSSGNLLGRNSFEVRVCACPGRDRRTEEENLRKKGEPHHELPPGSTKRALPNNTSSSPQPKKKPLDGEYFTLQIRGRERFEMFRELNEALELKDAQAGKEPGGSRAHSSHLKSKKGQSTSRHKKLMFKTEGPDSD

Row | Compound | outcome
1 | C[C@@]12C(=O)OC(=O)[C@]1(C)C1CCC2O1 | inactive
2 | CN(C)CCn1nnnc1SCC1=C(C(=O)O)N2C(=O)[C@@H](NC(=O)Cc3csc(N)n3)[C@H]2SC1 | inactive
3 | COc1cc(NS(=O)(=O)c2ccc(N)cc2)ncn1 | inactive
4 | CN(C)CCC(c1ccccc1)c1ccccn1 (stereo not drawn) | inactive
5 | CC1=C(/C=C/C(C)=C/C=C/C(C)=C/C=C/C=C(C)/C=C/C=C(C)/C=C/C2=C(C)CCCC2(C)C)C(C)(C)CCC1 | inactive
6 | OCCN1CCN(CCO)CC1 | inactive
7 | C/C=C/C=C/CO | inactive
8 | CC1CCC(NC(=O)N(CCCl)N=O)CC1 (stereo not drawn) | inactive
9 | CC(=O)N[C@@H](CC(C)C)C(=O)O | inactive
10 | Cc1cc(=O)oc2cc(O)cc(O)c12 | inactive
11 | CCCCCCCC | inactive
12 | CCOC(=O)c1c[nH]c2cc(OCC(C)C)c(OCC(C)C)cc2c1=O | inactive
13 | CC(=O)Oc1cccc(C)c1 | inactive
14 | CCC(=O)OC(=O)CC | inactive
15 | O=C(O)CNC(=O)c1ccc([N+](=O)[O-])cc1 | inactive
16 | CCC(=O)OC | inactive
17 | O=[N+]([O-])c1ccccc1Nc1ccccc1 | inactive
18 | NC(CSCC(=O)O)C(=O)O (stereo not drawn) | inactive
19 | CCN(CC)c1cccc(O)c1 | inactive
20 | CCCCCC=CCC1CC(=O)OC1=O (stereo not drawn) | inactive

Row | Compound | outcome
21 | CC1CCc2cc(F)cc3c(=O)c(C(=O)O)cn1c23 (stereo not drawn) | inactive
22 | CCOC(=O)COc1ccc2c(C)c(CCN(CC)CC)c(=O)oc2c1 | inactive
23 | CCCCC | inactive
24 | CC=CC(=O)CC | inactive
25 | H-RKDVY-OH | inactive
26 | CO/N=C(\C(=O)N[C@@H]1C(=O)N2C(C(=O)O)=CCS[C@H]12)c1csc(N)n1 | inactive
27 | C#CCN(C)CCCOc1ccc(Cl)cc1Cl | inactive
28 | CC(C(=O)O)c1ccc2c(c1)[nH]c1ccc(Cl)cc12 (stereo not drawn) | inactive
29 | C=CCn1cc[n+](C)c1 | inactive
30 | C[S+](CC[C@H](N)C(=O)O)C[C@H]1O[C@@H](n2cnc3c(N)ncnc32)[C@H](O)[C@@H]1O (stereo partly drawn) | inactive
31 | O=C(O)c1cc(O)c2c(c1)[C@H]([C@H]1c3cc(C(=O)O)cc(O)c3C(=O)c3c(O[C@@H]4O[C@H](CO)[C@@H](O)[C@H](O)[C@H]4O)cccc31)c1cccc(O[C@@H]3O[C@H](CO)[C@@H](O)[C@H](O)[C@H]3O)c1C2=O | inactive
32 | CC(C)(C)OCC1CO1 (stereo not drawn) | inactive
33 | N=C(N=C(N)N)N1CCOCC1 | inactive
34 | c1coc(Cn2cccc2)c1 | inactive
35 | NCCCNCCCCNC(=O)C(O)NC(=O)CCCCCCN=C(N)N (stereo not drawn) | inactive
36 | C=C(C)C1CC=C(C)C(O)C1 (stereo not drawn) | inactive
37 | CC(C)[C@@H](N)C(=O)O | inactive
38 | CCC1OCC(COc2ccc(Oc3ccccc3)cc2)O1 (stereo not drawn) | inactive
39 | CN1C(=O)CC(c2ccccc2)C1=O (stereo not drawn) | inactive

target: Cellular tumor antigen p53 (Homo sapiens) (UniProt P04637); experiment: TOX21_p53_BLA_p5_ratio: Tox21 HCT-116 p53 Agonism Beta-lactamase Assay, Ratio, Phase 5 (AID 2283599)
Method in brief: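 Beta-lactamase reporter ratio (blue 460 nm over green 530 nm, 405 nm excitation) after 2 h CCF4-AM loading, in HCT-116 cells exposed 16 h at 37 C to compounds pinned at 217-fold dilution. Increases relative to DMSO baseline scored.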

Row | Compound | outcome
40 | C[C@@]12C(=O)OC(=O)[C@]1(C)C1CCC2O1 | inactive
41 | CN(C)CCn1nnnc1SCC1=C(C(=O)O)N2C(=O)[C@@H](NC(=O)Cc3csc(N)n3)[C@H]2SC1 | inactive
42 | COc1cc(NS(=O)(=O)c2ccc(N)cc2)ncn1 | inactive
43 | CN(C)CCC(c1ccccc1)c1ccccn1 (stereo not drawn) | inactive
44 | CC1=C(/C=C/C(C)=C/C=C/C(C)=C/C=C/C=C(C)/C=C/C=C(C)/C=C/C2=C(C)CCCC2(C)C)C(C)(C)CCC1 | inactive
45 | OCCN1CCN(CCO)CC1 | inactive
46 | C/C=C/C=C/CO | inactive
47 | CC1CCC(NC(=O)N(CCCl)N=O)CC1 (stereo not drawn) | inactive
48 | CC(=O)N[C@@H](CC(C)C)C(=O)O | inactive
49 | Cc1cc(=O)oc2cc(O)cc(O)c12 | inactive
50 | CCCCCCCC | inactive
51 | CCOC(=O)c1c[nH]c2cc(OCC(C)C)c(OCC(C)C)cc2c1=O | inactive
52 | CC(=O)Oc1cccc(C)c1 | inactive
53 | CCC(=O)OC(=O)CC | inactive
54 | O=C(O)CNC(=O)c1ccc([N+](=O)[O-])cc1 | inactive
55 | CCC(=O)OC | inactive
56 | O=[N+]([O-])c1ccccc1Nc1ccccc1 | inactive
57 | NC(CSCC(=O)O)C(=O)O (stereo not drawn) | inactive
58 | CCN(CC)c1cccc(O)c1 | inactive
59 | CCCCCC=CCC1CC(=O)OC1=O (stereo not drawn) | inactive

Row | Compound | outcome
60 | CC1CCc2cc(F)cc3c(=O)c(C(=O)O)cn1c23 (stereo not drawn) | inactive
61 | CCOC(=O)COc1ccc2c(C)c(CCN(CC)CC)c(=O)oc2c1 | inactive
62 | CCCCC | inactive
63 | CC=CC(=O)CC | inactive
64 | H-RKDVY-OH | inactive
65 | CO/N=C(\C(=O)N[C@@H]1C(=O)N2C(C(=O)O)=CCS[C@H]12)c1csc(N)n1 | inactive
66 | C#CCN(C)CCCOc1ccc(Cl)cc1Cl | inactive
67 | CC(C(=O)O)c1ccc2c(c1)[nH]c1ccc(Cl)cc12 (stereo not drawn) | inactive
68 | C=CCn1cc[n+](C)c1 | inactive
69 | C[S+](CC[C@H](N)C(=O)O)C[C@H]1O[C@@H](n2cnc3c(N)ncnc32)[C@H](O)[C@@H]1O (stereo partly drawn) | inactive
70 | O=C(O)c1cc(O)c2c(c1)[C@H]([C@H]1c3cc(C(=O)O)cc(O)c3C(=O)c3c(O[C@@H]4O[C@H](CO)[C@@H](O)[C@H](O)[C@H]4O)cccc31)c1cccc(O[C@@H]3O[C@H](CO)[C@@H](O)[C@H](O)[C@H]3O)c1C2=O | inactive
71 | CC(C)(C)OCC1CO1 (stereo not drawn) | inactive
72 | N=C(N=C(N)N)N1CCOCC1 | inactive
73 | c1coc(Cn2cccc2)c1 | inactive
74 | NCCCNCCCCNC(=O)C(O)NC(=O)CCCCCCN=C(N)N (stereo not drawn) | inactive
75 | C=C(C)C1CC=C(C)C(O)C1 (stereo not drawn) | inactive
76 | CC(C)[C@@H](N)C(=O)O | inactive
77 | CCC1OCC(COc2ccc(Oc3ccccc3)cc2)O1 (stereo not drawn) | inactive
78 | CN1C(=O)CC(c2ccccc2)C1=O (stereo not drawn) | inactive

From PubChem BioAssay (EPA / NIEHS)
